Test results: PubChem BioAssay AID425 (Sanford-Burnham Center for Chemical Genomics, 2006)
“And” between values parts separate entries of the source, which are not always exact repeats. Equal values may be shown once. About 190 (0.17%) of roughly 110,000 compounds were called active. No stated cut-off is given here; in the data, active means inhibition above about 50%; inactive means the rest. The entries come from a sample that favours actives as a whole. Results with a measured potency or affinity are listed apart. Where a structure was tested more than once in an assay, its records may differ in their call.

molecular target: Dual specificity protein phosphatase 6 (Rattus norvegicus) (UniProt Q64346); experiment: MKP-3 phosphatase inhibitors, primary screen, biochemical, rat enzyme, in vitro (AID 425); details: recombinant MKP-3 phosphatase activity, fluorescence; at 20 µM; stronger effect = higher value;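 further: plate controls were vehicle for no effect and reference inhibitor for full effect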
Sequence (Q64346 whole entry, looked up): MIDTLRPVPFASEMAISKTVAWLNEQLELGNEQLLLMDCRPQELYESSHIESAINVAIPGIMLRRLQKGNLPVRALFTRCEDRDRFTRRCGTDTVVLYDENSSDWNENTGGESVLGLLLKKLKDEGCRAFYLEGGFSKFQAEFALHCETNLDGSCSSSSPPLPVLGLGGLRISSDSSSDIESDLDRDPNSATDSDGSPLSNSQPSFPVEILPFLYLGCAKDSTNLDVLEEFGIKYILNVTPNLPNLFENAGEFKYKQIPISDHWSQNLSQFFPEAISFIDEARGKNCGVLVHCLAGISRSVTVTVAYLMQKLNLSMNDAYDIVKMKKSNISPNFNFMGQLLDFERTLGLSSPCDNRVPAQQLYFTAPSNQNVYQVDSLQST

| Compound | inhibition |
| --- | --- |
| Oc1cccc(C=Nc2ccccc2)c1O | 120% (active) |
| O=C1c2ccccc2-c2onc3ccc(NC4CCCCC4)c1c23 | -1.7% (inactive) |
| O=C(N/N=C\c1cn(Cc2ccc(Cl)c(Cl)c2)c2ccccc12)c1ccc([N+](=O)[O-])cc1 | -0.1% (inactive) |
| O=c1/c(=C/c2ccc(-c3ccc(Cl)cc3)o2)sc2nc3ccccc3n12 | -1.6% (inactive) |
| O=C(O)C1Nc2c(Cl)cc(Cl)cc2C2C=CCC12 (stereo not given) | 98.5% (active) |
| COc1cc(C(=O)NC(NC(=S)Nc2ccc(C(C)=O)cc2)C(Cl)(Cl)Cl)cc(OC)c1OC (stereo not given) | 3.5% (inactive) |
| COc1ccc(/C=C2\SC(=O)N(CC(=O)Nc3ccc(C)cc3C)C2=O)cc1 | -0.5% (inactive) |
| O=C(O)C1Nc2ccc([N+](=O)[O-])cc2C2C=CCC12 (stereo not given) | 63.7% (active) |
| CCNc1ccc2noc3c2c1C(=O)c1ccccc1-3 | 4.2% (inactive) |
| COc1ccccc1/C=C1\SC(=S)N(Cc2ccco2)C1=O | 0.9% (inactive) |
| Cc1ccc(C)c(S(=O)(=O)/N=C2\C=CC(=O)c3ccccc32)c1 | 63.5% (active) |
| Cc1ccc(/C=C2\NC(=O)c3ccccc3C2=O)cc1 | 21% (inactive) |
| Cc1ccc(S(=O)(=O)N=C2C=CC(=O)C=C2)c(C)c1 | 7.6% (inactive) |
| COc1cc2c(=O)n(Cc3ccccc3)c(=O)n(CC(=O)C(C)(C)C)c2cc1OC | 4% (inactive) |
| CCOC(=O)c1c2c(n(Cc3ccccc3)c1C)C(=O)C(=O)c1ccc(Br)cc1-2 | 34% (inactive) |
| Cc1ccc(NC(=O)COc2ccc(Br)cc2)c(C)c1 | 2.7% (inactive) |
| CN(Cc1ccccc1)S(=O)(=O)c1ccc2[nH]c(=O)oc2c1 | -2.6% (inactive) |
| Cc1cc(C)nc(Sc2c(C)nn(-c3ccccc3)c2C)n1 | -0.6% (inactive) |
| O=C(O)c1ccc(N=Cc2ccc([N+](=O)[O-])s2)cc1 | 83.1% (active) |
| Cc1c(CCC(=O)O)c(=O)oc2cc3occ(-c4ccc(F)cc4)c3cc12 | 8.5% (inactive) |
| Cc1cc(C)c2nc3s/c(=C\c4ccc(-c5ccc(Cl)c(C(=O)O)c5)o4)c(=O)n3c2c1 | 19.9% (inactive) |
| Cc1ccc2c(c1)C1C=CCC1C(C(=O)O)N2 (stereo not given) | 40.3% (inactive) |
| COc1cc(/C=C2\SC(=Nc3ccc(C)c(Cl)c3)NC2=O)ccc1O | 3.3% (inactive) |
| COc1cc(/C=C2/SC(=S)NC2=O)c([N+](=O)[O-])cc1OC | 50.1% (active) |

| Compound | inhibition |
| --- | --- |
| O=C1C(=Cc2ccc(I)o2)C(=O)c2ccccc21 | 15.6% (inactive) |
| Cc1c(Cl)cccc1N=C1NC(=O)/C(=C/c2ccc(O)c([N+](=O)[O-])c2)S1 | 18.5% (inactive) |
| CN(c1ccc(C(=O)N2CCCCC2)cc1)S(=O)(=O)c1ccccc1 | 2.4% (inactive) |
| COC(=O)c1ccc(-n2c(C)cc(/C=N/n3cnnc3)c2C)cc1 | -6.7% (inactive) |
| Cc1nn(-c2ccccc2)c(C)c1Sc1ccc(Cl)cc1 | 74.7% (active) |
| COCCOC(=O)C1=C(C)NC(=O)CC1c1cccc(Cl)c1 (stereo not given) | 3.6% (inactive) |
| COc1cc(/C=N/NC(=O)c2cccc([N+](=O)[O-])c2)cc(I)c1O | -0.4% (inactive) |
| COc1ccc(/C=C2\C=C(c3ccc(Br)cc3)OC2=O)cc1[N+](=O)[O-] | 5.6% (inactive) |
| COc1cccc(C2C(C(=O)Nc3ccccc3)=C(C)N=C3SCC(=O)N32)c1 (stereo not given) | 3.3% (inactive) |
| CC(NC(=O)C(=O)NCC1CCNCC1)c1ccccc1 (stereo not given) | 2.1% (inactive) |
| Clc1ccc(-c2ccc(/C=C\c3nc4ccccc4o3)o2)cc1 | 4.5% (inactive) |
| O=C1NC(=S)S/C1=C\c1ccccc1OS(=O)(=O)c1ccc([N+](=O)[O-])cc1 | 1.6% (inactive) |
| CC1(C)OC(=O)C(=Cc2ccc(I)o2)C(=O)O1 | 101% (active) |
| Cn1c(CCNC(=O)c2ccccc2F)nnc1SCc1nc2ccccc2c(=O)[nH]1 | -5.4% (inactive) |
| CN1CCN(CCCn2cnc3c(=O)oc4ccccc4c32)CC1 | -0.6% (inactive) |
| O=C(O)c1ccccc1-c1ccccc1/C=N/O | -1.8% (inactive) |
| COC(=O)c1cc(C(=O)OC)cc(S(=O)(=O)O)c1 | -0.1% (inactive) |
| CCOC(=O)c1sc2nc(SCC(=O)NCc3ccco3)n(Cc3ccccc3)c(=O)c2c1C | -3.7% (inactive) |
| O=C1C(=O)c2ccccc2C(O)=C1c1ccc([N+](=O)[O-])cc1 | -1.5% (inactive) |
| Cc1ccc(-c2nc(NC(=O)CSc3nnnn3-c3ccccc3)ns2)cc1 | 2.1% (inactive) |
| O=C1NC(=S)N(c2ccc(F)cc2)C(=O)/C1=C/c1ccc(F)cc1 | -0.1% (inactive) |
| CNS(=O)(=O)c1cc(O)c2c(S(=O)(=O)NC)cccc2c1 | 6% (inactive) |
| CCN(CC)c1ccc(N=Cc2cccc(O)c2O)cc1 | 16.1% (inactive) |
| COc1ccc(NC(=O)/C(=C\c2ccco2)NC(=O)c2ccco2)cc1 | 4.4% (inactive) |

| Compound | inhibition |
| --- | --- |
| CCN(CC)c1ccc(/C=C2/SC(=O)N(CNc3ccc(OC)c(Cl)c3)C2=O)cc1 | 2.6% (inactive) |
| CCOC(=O)/C=C/CSc1nc2sc3c(c2c(=O)[nH]1)CCCC3 | 3.4% (inactive) |
| O=C1NC(=O)C(=Cc2ccc(-c3cccc(Br)c3)o2)C(=O)N1 | 52.6% (active) |
| NC(=O)c1ccccc1NC(=O)c1ccc(Cl)cc1[N+](=O)[O-] | -1.7% (inactive) |
| Cc1ccc(C)n1Cc1ccc(C(=O)O)cc1 | 85.4% (active) and -2.3% (inactive) |
| CCOC(=O)c1sc2ncn(C(C)C(=O)OCC)c(=O)c2c1C (stereo not given) | 0.5% (inactive) |
| COc1cccc(-c2cc(C(=O)Nc3c(C)nn(Cc4ccccc4)c3C)no2)c1 | 0.1% (inactive) |
| COc1cc(/C=C2/SC(=S)N(CC(=O)Nc3cccc(C(=O)O)c3)C2=O)cc(OC)c1OC | 1.9% (inactive) |
| C=CCc1cccc2cc(C(=O)NCc3ccccc3)c(=O)oc12 | 6.2% (inactive) |
| Clc1cccc(Nc2nc3c(s2)CCCC3)c1 | 0.9% (inactive) |
| CCOC(=O)C(C(=O)OCC)c1cc(Br)c2noc3c2c1C(=O)c1ccccc1-3 | 23.6% (inactive) |
| COc1ccc(C2C(C(C)=O)=C(O)C(=O)N2c2nc3ccccc3s2)c(OC)c1 (stereo not given) | -1.5% (inactive) |
| CC1(C(=O)O)CCC(C(=O)N2CCOCC2)C1(C)C (stereo not given) | -3.7% (inactive) |
| O=C1NC(=S)N/C1=C/c1ccc(-c2cccc(Br)c2)o1 | 0.8% (inactive) |
| CC(=O)c1ccc(NC2=C(Cl)C(=O)c3ccccc3C2=O)cc1 | -8.2% (inactive) |
| CCOc1ccccc1NC(=O)C1C2C=CC(O2)C1C(=O)O (stereo not given) | -14.3% (inactive) |
| O=C(c1oc2ccccc2c1N1CCCCC1)N1CCCCC1 | 2.6% (inactive) |
| CC(=O)NN1C(=O)/C(=C\c2ccc(O)c([N+](=O)[O-])c2)SC1=S | 1.4% (inactive) |
| O=C(NN1C(=O)/C(=C/c2cc3c(cc2[N+](=O)[O-])OCO3)SC1=S)c1ccccc1Cl | 8.9% (inactive) |
| CCOCCOC(=O)c1cccc(NC(=O)/C=C/c2ccc(Cl)cc2Cl)c1 | 3.2% (inactive) |
| COc1ccc(C2(O)CC3CCC(C2)N3c2cc(C)nc(-c3ccccc3)n2)cc1 (stereo not given) | 7.5% (inactive) |
| C/C(=N\NS(=O)(=O)c1ccc(C)cc1)C(C)(C)CC(=O)O | 0.4% (inactive) |
| CCOc1ncccc1C(=O)OCC(=O)NCCc1ccc(OC)cc1 | 1.6% (inactive) |
| Cc1ccc(-c2ccccc2)n1-c1ccc(O)c(C(=O)O)c1 | 42.1% (inactive) |

| Compound | inhibition |
| --- | --- |
| COc1cc(NC(=O)c2cc3nc(-c4ccccc4)cc(C)n3n2)c(OC)cc1Cl | 10.6% (inactive) |
| O=[N+]([O-])c1ccc(C2Nc3c(cccc3[N+](=O)[O-])C3C=CCC32)cc1 (stereo not given) | 5.4% (inactive) |
| COC(=O)c1ccccc1OCc1cccc(C)n1 | -5.5% (inactive) |
| O=C(Nc1ccc(Cl)c(Cl)c1)Nc1nnc(-c2ccccc2)s1 | -2.8% (inactive) |
| CCOC(=O)c1ccc(NC(=O)COc2ccc(Cl)cc2C)cc1 | 2.5% (inactive) |
| CCc1nnc(NC(=O)C2CC(=O)N(c3ccc(C)cc3)C2)s1 (stereo not given) | -9.9% (inactive) |
| CCn1cc(C(=O)NC2CCCCCC2)c(=O)c2cc(S(=O)(=O)N3CCCCC3)ccc21 | 3.2% (inactive) |
| O=c1oc2cc(O)c([N+](=O)[O-])cc2cc1-c1csc(-c2ccc(Cl)cc2)n1 | 6.8% (inactive) |
| N#Cc1c(N)nc2c(c1-c1ccc3c(c1)OCO3)CCCCC2 | -0.9% (inactive) |
| CN(C(=S)Nc1ccccc1)c1ccccc1 | 50.8% (active) |
| CCCCCCCC(=O)N/N=C/c1c[nH]c2ccccc12 | 4.3% (inactive) |
| Cc1ccc(S(=O)(=O)/N=C2/C=C(Cl)C(=O)c3ccccc32)cc1 | 52.7% (active) |
| Cc1cc(Cl)c2cc(C(=O)O)ccc2n1 | 3.5% (inactive) |
| CC(=O)c1ccc2c(c1)C1C=CCC1C(c1ccc(Cl)cc1)N2 (stereo not given) | 14.4% (inactive) |
| Oc1c(Br)cc(Cl)cc1C=Nc1cccc2nsnc12 | 42.7% (inactive) |
| CCOC(=O)C1(C)C=C(Nc2ccc(S(=O)(=O)Nc3nccs3)cc2)C(=O)N1c1ccccc1 (stereo not given) | 2.7% (inactive) |
| O=S(=O)(Nc1ncnc2c1oc1ccccc12)c1ccc(Cl)s1 | -12.5% (inactive) |
| Cc1ccc(C(=O)c2nocc2C(=O)c2cccs2)cc1 | -9.8% (inactive) |
| CCNC(=S)Nc1ccccc1Cl | -1.1% (inactive) |
| O=C1NC(=S)S/C1=C\c1ccc(-c2ccc(Cl)c(C(=O)O)c2)o1 | 10.9% (inactive) |
| Cc1cccc(C=Nc2ccc(-c3nc4ccc(C)cc4s3)cc2)c1 | -2.3% (inactive) |
| Oc1ccccc1/C=N/Nc1cc(N2CCCC2)nc(N2CCCC2)n1 | 119% (active) |
| O=C(c1ccco1)N1CCN(S(=O)(=O)c2ccc(Br)s2)CC1 | -14.7% (inactive) |
